Our source for the Percent Effect values is ChEMBL document CHEMBL3988442, “University of Dundee, Small-Polar-MMV Screening Library” (2021).

What all share (design): scale not given: direction of the effect not stated beside the values
Assay [1] has as its target Protein translocase subunit SecA (Escherichia coli (strain K12)) (UniProt P10408). Put plainly: Assay to Identify E. coli SecA ATPase Inhibitors. To be noted: 30 µM. Type of assay: functional.
In assay [2] the target is T1, Ubiquitin-activating enzyme e1, putative (Leishmania donovani (strain BPK282A1)) (UniProt E9BSI1).
T1 sequence (whole entry): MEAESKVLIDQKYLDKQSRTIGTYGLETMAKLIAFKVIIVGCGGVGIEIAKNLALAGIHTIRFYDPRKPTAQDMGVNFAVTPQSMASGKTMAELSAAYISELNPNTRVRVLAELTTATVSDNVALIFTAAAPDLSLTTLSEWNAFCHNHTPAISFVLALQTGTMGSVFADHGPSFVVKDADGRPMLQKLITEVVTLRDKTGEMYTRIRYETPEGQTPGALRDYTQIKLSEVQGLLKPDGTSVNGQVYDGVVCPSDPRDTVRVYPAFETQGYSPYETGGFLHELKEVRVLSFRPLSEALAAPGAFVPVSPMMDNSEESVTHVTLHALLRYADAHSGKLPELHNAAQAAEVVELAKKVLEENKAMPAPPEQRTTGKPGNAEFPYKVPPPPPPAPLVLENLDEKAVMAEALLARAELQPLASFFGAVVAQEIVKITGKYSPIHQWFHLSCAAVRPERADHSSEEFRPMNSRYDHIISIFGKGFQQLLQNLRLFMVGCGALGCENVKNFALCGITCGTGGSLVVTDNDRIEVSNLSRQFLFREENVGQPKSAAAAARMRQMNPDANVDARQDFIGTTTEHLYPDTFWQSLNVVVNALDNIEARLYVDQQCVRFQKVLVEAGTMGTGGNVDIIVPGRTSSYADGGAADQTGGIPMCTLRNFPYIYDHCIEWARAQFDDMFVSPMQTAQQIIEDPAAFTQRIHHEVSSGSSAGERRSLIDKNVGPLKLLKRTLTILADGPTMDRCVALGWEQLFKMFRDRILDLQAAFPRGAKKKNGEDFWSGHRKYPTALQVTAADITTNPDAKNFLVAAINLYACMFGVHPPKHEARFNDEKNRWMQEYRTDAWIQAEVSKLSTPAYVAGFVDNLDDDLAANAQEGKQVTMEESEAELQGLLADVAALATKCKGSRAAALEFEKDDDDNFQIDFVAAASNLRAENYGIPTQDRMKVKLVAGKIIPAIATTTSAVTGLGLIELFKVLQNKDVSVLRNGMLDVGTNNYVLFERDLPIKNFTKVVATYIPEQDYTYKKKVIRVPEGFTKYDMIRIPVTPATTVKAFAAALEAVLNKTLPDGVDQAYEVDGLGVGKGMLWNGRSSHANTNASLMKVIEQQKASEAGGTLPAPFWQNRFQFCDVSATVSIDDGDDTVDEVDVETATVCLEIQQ
The assay can be described thus: Leishmania donovani Ubiquitin Activating Enzyme (LdE1). The assay is classed as functional. Conditions: 30 µM.

The target in assay [3] is AMP-activated protein kinase, AMPK (Homo sapiens) (UniProt P54646+O43741+P54619+Q9UGJ0+Q9Y478+Q13131+Q9UGI9). The assay can be described thus: AMP-dependent Kinase enzyme assay. An in vitro enzyme assay that detects ADP turnover that is directly proportional to AMPK activity. This uses naive AMPK that is activated during the assay with MK-8722. The assay is classed as functional. To be noted: 30 µM.

In assay [4] the target is Sialic acid-binding Ig-like lectin 9 (Homo sapiens) (UniProt Q9Y336). Put plainly: Hs-Siglec9 ALPHAscreen SOP 20170721. Conditions: 10 µM. Background: Alpha assays give light when donor and acceptor beads are brought close together.
Sialic acid-binding Ig-like lectin 9 (Homo sapiens), sequence (Q9Y336 whole entry): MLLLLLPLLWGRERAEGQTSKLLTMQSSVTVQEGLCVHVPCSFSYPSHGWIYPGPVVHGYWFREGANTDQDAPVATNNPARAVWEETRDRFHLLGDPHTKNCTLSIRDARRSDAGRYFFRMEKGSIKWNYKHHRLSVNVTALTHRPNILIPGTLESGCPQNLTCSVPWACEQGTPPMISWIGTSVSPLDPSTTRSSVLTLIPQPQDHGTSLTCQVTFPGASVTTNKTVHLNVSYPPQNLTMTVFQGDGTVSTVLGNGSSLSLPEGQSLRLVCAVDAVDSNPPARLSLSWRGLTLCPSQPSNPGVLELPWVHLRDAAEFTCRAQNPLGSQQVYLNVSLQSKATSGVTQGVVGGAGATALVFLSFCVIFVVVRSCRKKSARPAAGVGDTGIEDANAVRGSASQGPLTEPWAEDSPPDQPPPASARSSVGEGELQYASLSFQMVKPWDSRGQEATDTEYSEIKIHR
In the next assay the test system is Trypanosoma cruzi. Put plainly: Trypanosoma cruzi phosphomannomutase and mannose-1-phosphate guanylyltransferase assay. To be noted: 10 µM. The assay is classed as functional.
For assay [5], the target named is T2, Arginase-2, mitochondrial (Homo sapiens) (UniProt P78540).
T2 sequence (whole entry): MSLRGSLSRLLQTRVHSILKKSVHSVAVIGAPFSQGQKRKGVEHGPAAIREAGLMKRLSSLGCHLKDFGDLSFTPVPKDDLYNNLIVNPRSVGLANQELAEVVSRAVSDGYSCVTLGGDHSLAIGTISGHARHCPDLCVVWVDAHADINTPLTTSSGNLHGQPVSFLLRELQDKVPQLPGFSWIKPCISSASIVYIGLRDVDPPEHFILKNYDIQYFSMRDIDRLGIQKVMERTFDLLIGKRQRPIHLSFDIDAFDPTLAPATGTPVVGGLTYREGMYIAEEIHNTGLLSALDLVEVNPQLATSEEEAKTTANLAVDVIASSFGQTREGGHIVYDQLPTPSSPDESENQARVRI
The assay can be described thus: in vitro enzyme assay to detect the production of urea directly proportional to the activity of Arginase II. Further: in the data most compounds retested in dose-response had high values. Type of assay: functional. To be noted: 33.3 µM.

Assay [6] addresses T3, Proteasome subunit beta (Trypanosoma cruzi) (UniProt O96673).
T3 sequence (whole entry): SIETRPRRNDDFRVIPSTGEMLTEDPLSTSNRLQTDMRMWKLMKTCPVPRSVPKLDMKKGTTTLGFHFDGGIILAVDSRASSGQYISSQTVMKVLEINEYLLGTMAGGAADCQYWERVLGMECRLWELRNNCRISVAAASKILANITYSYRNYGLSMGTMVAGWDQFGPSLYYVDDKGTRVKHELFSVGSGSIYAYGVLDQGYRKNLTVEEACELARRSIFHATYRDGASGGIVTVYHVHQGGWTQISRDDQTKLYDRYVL
Put plainly: Trypanosoma cruzi proteasome chymotrypsin-like activity (TcProtChymo) assay. Further: in the data most compounds retested in dose-response had high values. To be noted: 9.37 µM. Type of assay: functional.

The species named for another assay is Homo sapiens. The assay can be described thus: To identify inhibition of the IFN signalling (Jak-Stat) pathway via expression of an eGFP reporter gene under the control of an IFN-stimulated response element (ISRE) containing MxA promoter. Conditions: 30 µM. The assay is classed as functional. (In general: Reporter assays use an easily measured gene product as a stand-in for the process of interest.)

The target of assay [7] is T4, Tyrosyl-tRNA synthetase, putative (Trypanosoma cruzi (strain CL Brener)) (UniProt Q4DSP6).
T4 sequence (whole entry): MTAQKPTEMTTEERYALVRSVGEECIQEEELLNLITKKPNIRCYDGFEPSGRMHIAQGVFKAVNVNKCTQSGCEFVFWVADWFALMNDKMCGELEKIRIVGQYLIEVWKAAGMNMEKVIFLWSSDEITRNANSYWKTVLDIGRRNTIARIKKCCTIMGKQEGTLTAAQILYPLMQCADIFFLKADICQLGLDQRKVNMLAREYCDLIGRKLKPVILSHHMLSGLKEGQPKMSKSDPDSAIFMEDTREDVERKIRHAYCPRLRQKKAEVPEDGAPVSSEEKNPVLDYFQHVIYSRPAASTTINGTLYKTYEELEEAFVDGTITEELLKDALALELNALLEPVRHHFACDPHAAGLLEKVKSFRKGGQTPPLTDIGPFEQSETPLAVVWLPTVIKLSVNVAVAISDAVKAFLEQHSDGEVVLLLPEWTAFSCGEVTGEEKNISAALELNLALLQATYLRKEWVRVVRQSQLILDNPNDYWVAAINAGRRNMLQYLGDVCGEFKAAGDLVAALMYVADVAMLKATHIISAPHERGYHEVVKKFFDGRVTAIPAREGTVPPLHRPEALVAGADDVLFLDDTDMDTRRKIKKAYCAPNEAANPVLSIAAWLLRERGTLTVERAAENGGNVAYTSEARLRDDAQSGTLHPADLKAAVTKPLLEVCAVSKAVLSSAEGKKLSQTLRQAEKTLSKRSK
The assay can be described thus: Trypanosoma cruzi tyrosyl tRNA synthetase (TcYRS) _High Tyrosine SOP. Further: in the data most compounds retested in dose-response had high values. The assay is classed as functional. Conditions: 30 µM.

Assay [8] deals with T4, Tyrosyl-tRNA synthetase, putative (Trypanosoma cruzi (strain CL Brener)). Put plainly: Trypanosoma cruzi tyrosyl tRNA synthetase (TcYRS) SOP. The assay is classed as functional. To be noted: 30 µM.
In assay [9] the target is Chromo domain-containing protein 1 (Saccharomyces cerevisiae (strain ATCC 204508 / S288c) (Baker's yeast)) (UniProt P32657). The assay can be described thus: ScCHD-1 Enzyme Inhibition Assay. Further: in the data most compounds retested in dose-response had high values. The assay is classed as functional. Conditions: 30 µM.
Chromo domain-containing protein 1 (Saccharomyces cerevisiae (strain ATCC 204508 / S288c) (Baker's yeast)), sequence (P32657 whole entry, the tested form may be a part): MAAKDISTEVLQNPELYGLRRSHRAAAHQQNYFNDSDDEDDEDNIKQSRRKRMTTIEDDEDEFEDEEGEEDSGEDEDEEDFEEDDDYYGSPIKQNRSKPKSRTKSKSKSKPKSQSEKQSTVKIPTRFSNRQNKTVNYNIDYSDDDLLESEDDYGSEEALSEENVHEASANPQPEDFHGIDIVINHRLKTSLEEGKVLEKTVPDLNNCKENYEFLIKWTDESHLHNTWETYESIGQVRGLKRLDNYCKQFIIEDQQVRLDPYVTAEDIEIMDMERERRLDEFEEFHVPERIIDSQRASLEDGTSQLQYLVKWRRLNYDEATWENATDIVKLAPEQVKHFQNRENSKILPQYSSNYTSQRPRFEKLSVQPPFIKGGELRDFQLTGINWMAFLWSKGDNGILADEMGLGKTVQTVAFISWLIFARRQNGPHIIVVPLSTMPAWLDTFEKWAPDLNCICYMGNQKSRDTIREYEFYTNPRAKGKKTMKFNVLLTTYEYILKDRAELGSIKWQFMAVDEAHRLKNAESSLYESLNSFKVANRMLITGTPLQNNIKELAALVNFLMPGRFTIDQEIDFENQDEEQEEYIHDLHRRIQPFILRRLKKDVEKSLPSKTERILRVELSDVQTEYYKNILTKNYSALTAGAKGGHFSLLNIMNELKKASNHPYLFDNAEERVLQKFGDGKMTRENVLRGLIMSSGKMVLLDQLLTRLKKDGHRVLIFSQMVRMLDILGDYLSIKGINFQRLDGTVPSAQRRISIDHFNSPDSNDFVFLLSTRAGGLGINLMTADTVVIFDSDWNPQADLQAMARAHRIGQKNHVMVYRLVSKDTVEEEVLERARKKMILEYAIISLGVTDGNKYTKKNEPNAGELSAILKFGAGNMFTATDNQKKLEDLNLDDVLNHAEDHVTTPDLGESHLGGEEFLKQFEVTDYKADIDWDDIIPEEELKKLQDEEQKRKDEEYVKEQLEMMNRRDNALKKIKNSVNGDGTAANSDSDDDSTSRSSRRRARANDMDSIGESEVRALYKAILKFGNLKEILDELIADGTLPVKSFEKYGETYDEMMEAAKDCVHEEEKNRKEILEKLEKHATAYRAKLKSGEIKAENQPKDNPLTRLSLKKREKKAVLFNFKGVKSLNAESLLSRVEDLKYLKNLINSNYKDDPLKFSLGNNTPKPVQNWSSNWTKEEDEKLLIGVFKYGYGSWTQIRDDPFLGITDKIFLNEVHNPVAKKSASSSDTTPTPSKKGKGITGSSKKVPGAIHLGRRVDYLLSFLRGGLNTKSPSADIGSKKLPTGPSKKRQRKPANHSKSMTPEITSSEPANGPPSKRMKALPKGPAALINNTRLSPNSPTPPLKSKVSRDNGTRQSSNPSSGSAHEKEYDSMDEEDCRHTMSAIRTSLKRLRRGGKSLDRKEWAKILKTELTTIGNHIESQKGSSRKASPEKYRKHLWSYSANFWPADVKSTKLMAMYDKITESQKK

For some of these results: Entries with a potency or affinity are not part of this list.

Protein translocase subunit SecA (Escherichia coli (strain K12)), sequence (P10408 whole entry): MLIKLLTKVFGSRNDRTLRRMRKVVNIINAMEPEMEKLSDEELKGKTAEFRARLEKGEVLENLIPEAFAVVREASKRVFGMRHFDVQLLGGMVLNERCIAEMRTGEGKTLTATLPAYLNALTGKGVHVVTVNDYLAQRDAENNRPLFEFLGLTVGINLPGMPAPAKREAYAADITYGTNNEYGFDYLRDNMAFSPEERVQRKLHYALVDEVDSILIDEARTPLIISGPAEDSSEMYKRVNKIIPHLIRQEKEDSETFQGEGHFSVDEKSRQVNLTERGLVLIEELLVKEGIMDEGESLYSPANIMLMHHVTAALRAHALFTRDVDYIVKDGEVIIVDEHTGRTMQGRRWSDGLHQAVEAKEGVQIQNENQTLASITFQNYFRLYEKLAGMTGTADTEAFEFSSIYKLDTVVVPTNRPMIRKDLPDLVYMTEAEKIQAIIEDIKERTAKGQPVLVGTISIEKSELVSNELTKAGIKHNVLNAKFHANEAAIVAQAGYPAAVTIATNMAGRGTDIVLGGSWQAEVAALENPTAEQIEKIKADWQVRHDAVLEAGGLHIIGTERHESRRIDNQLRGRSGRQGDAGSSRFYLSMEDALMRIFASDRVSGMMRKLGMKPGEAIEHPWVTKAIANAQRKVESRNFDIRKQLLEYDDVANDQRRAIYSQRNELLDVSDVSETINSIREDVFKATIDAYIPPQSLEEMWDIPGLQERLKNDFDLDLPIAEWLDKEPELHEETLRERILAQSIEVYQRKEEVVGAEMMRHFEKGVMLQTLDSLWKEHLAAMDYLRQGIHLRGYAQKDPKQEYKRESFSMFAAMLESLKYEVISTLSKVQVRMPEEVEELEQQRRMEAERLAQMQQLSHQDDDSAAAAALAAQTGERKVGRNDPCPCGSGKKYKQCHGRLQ

`Cc1cc(Nc2nc(C)cs2)nc(C2CCCCN2CCO)n1` (stereo not drawn): the Percent Effect in assay [1] was -0.14%; in [2], 1.35%; in [3], -0.107%; in [4], -8.52%; in the assay with Trypanosoma cruzi, 7.12%; in [5], -5.34%. For the same compound, the Percent Effect in assay [6] is 13.9%; in the assay listed under Homo sapiens, -9.01%; in [7], 4.3%; in assay [8], 11.7%; in [9], -23.2%.

For the compound `CCCn1nc2c(cc1=O)CN(CCS(C)(=O)=O)CC2`, the Percent Effect in assay [1] was -6.22%; in assay [2], -5.41%; in assay [3], -30.8%; in [4], 22.6%; in the assay on Trypanosoma cruzi, 2.17%; in [5], -6.01%. Further, the Percent Effect in assay [6] is 7.75%; in the assay listed under Homo sapiens it was 7.82%; in assay [7], 8.37%; in assay [8], 16.1%; in assay [9], -11.1%.

Consider `CC(C)S(=O)(=O)c1nnc(CCNC(=O)OC(C)(C)C)o1`, for which the Percent Effect in assay [1] is -7.35%; in assay [2] it was 4%; in assay [3], 2.34%; in assay [4], -6.84%; with Trypanosoma cruzi, -5.3%; in assay [5], -9.33%. Besides, the Percent Effect is 14.1% in [6]; 17.5% in the assay listed under Homo sapiens; 3.17% in [7]; 2.56% in [8]; -8.11% in [9].

On to `CNC(=O)C1CCN(C(=O)c2ccn(-c3ccc(F)cc3)n2)CC1`, for which the Percent Effect was -3.93% in assay [1]; 16.2% in assay [2]; 1.73% in assay [3]; 1.5% in assay [4]; -1.21% with Trypanosoma cruzi; 2.77% in [5]. In addition, the Percent Effect was 7.54% in assay [6]; 8.4% in the assay listed under Homo sapiens; 10.9% in assay [7]; 23.2% in assay [8]; -0.908% in [9].

As for `CC(C)Cc1noc(CN2CCOC(Cn3cncn3)C2)n1` (stereo not drawn), the Percent Effect in assay [1] was -1.12%; in assay [2], 10.8%; in assay [3] it was 2.5%; in assay [4], -4.71%; with Trypanosoma cruzi it was -6.22%; in assay [5] it was 4.25%. The Percent Effect in assay [6] was 0.718%; in the assay listed under Homo sapiens it was 16.7%; in assay [7], 0%; in [8] it was 13.4%; in [9] it was -0.689%.

For the compound `COC(=O)c1ccc(C(=O)NS(=O)(=O)c2cncc(Br)c2)cc1`, the Percent Effect in assay [1] was -4.86%; in assay [2], 0%; in assay [3], 0.578%; in assay [4], 3.83%; in the assay with Trypanosoma cruzi it was -2.9%; in [5], -0.952%. The Percent Effect in assay [6] is 15.7%; in the assay listed under Homo sapiens it was 26.4%; in assay [7], -0.529%; in assay [8] it was 2.44%; in assay [9] it was -0.393%.

In the case of `COCC(=O)N1CCC(c2nc3ccc(N4CCCC4)cn3n2)CC1`, the Percent Effect is -3.58% in [1]; 5.48% in [2]; -210% in assay [3]; 5.8% in assay [4]; -4.96% in the assay with Trypanosoma cruzi; 1.2% in assay [5]. The Percent Effect in assay [6] was 10%; in the assay listed under Homo sapiens, -9.84%; in assay [7], 7.29%; in assay [8] it was 11.1%; in assay [9] it was -3.02%.

`CN(Cc1nnc(C2CC2)n1C)C1CCN(Cc2ccon2)C1` (stereo not drawn): the Percent Effect is -1.9% in assay [1]; 21.6% in assay [2]; -11.6% in [3]; -5.53% in assay [4]; -2.17% in the assay on Trypanosoma cruzi; -10% in [5]. For the same compound, the Percent Effect in assay [6] was 12.6%; in the assay filed under Homo sapiens, 7.46%; in [7], 5.42%; in assay [8], 11.1%; in [9], -7.81%.
